Assay outcomes: PubChem BioAssay, University of Kansas High Throughput Screening Laboratory
Pf apPOL inh: Pf-apPOL inhibitors, biochemical, fluorescence; Plasmodium falciparum apicoplast DNA polymerase (apPOL); Recombinant Pf-apPOL, molecular beacon fluorescence, 1.5 h; inhibition, % at 10 µM; 210,000 compounds, 0.25% hits; AID 1794808, 2022
mHTT CaM bind: mutant huntingtin-calmodulin interaction inhibitors – biochemical, AlphaScreen, primary screen | P42858 | AlphaScreen His-mHTT/GST-CaM binding, luminescence | inhibition, % at 15 µM | 190,000 compounds, 3.6% hits | AID 1671202, 2021;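 also: 0% = both proteins with DMSO and 100% = one protein alone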
* marks the source's active call; other numbers are inactive results; nt = no result given; ! = repeats disagree. Compounds with a hit are over-represented: about 3.5% of the library has one in this group of screens. Rule as the data show it: active = inhibition above about 50%; inactive = the rest.

SMILES	Pf apPOL inh	mHTT CaM bind
CC1=C(C(=O)Nc2cccnc2)C(c2cccc(Br)c2)n2ncnc2N1 (centres undefined)	4	1
COc1ccccc1NC(=O)c1c(NC(=O)Cc2ccccc2)sc2c1CCC2	-4	-2
CC(C)Cc1nn2c(N)c(C=C3C=Nc4ccccc43)c(=O)nc2s1	-15	11
O=C(OCc1cn([C@H]2CN(Cc3cccs3)[C@@H](c3ccc(Cl)cc3)C[C@@H]2O)nn1)c1ccccc1	-6	100*
O=S(=O)(c1ccc(Cl)c(Cl)c1Cl)n1nnc2ccccc21	-4	-8
COc1ccccc1/C=c1\sc2nc(-c3ccccc3)nn2c1=O	13	1
[N-]=[N+]=N[C@@H](CCN1CC[C@H](OCc2ccccc2)CCC1=O)c1ccccc1	-3	51*
CN(C)c1ccc(N=C2C=CC(=O)C=C2)cc1	nt	95*
COc1ccc(CNC(=O)C2CCCN(c3nccc4sccc34)C2)cc1OC (centres undefined)	2	27
COc1cc2oc(-c3ccccc3)cc(=O)c2c(O)c1CN(C)C	27	100*
CSc1cccc(NC(=O)N2CC3CCCN3c3ccccc32)c1 (centres undefined)	-2	81*
O=C(Nc1nc2c(s1)CN(C(=O)c1cnn(-c3ccccc3)n1)CC2)c1ccco1	6	53*
COc1ccccc1Oc1c(F)c(OC)nc(OC)c1F	-2	-5
O=c1[nH]c2ccc(S(=O)(=O)NCc3ccc4c(c3)OCO4)cc2[nH]c1=O	-4	-2
COc1nn(C)cc1C(=O)Nc1ccc(-c2cn3ccsc3n2)cc1	3	-4
C[C@H](c1ccccc1)N1C[C@@H](COCc2ccccc2)Oc2cc(N3CC[C@H](O)C3)ccc2S1(=O)=O	-2	78*
CCCCSc1nc2c(c(C(F)(F)F)c1C#N)CC(C)CC2 (centres undefined)	nt	-88
Cc1ccc(O)c(NC(=O)CCCn2cnc([N+](=O)[O-])n2)c1	-5	3
Cc1ncc(CO)c2cc(C(N)=O)c(=Nc3ccc(Br)cc3)oc12	-6	-1
COc1ccc(-c2nnc(NC(=O)c3cccs3)o2)cc1	-34	66*
NC(=O)Cc1nc(-c2ccccn2)n[nH]1	-7	99*
O=C(NCc1ccsc1)c1cccc2ccccc12	1	-11
Cc1cccc2c1[nH]c1nc(NN)nnc12	-1	66*
CCc1ccc(CNC(=O)CCC(=O)N2CC3CCCN3c3ccccc32)cc1 (centres undefined)	-2	55*
CCC(C)Oc1ccc(/C=C2\NC(=O)NC2=O)cc1OC (centres undefined)	-3	9
SMILES	Pf apPOL inh	mHTT CaM bind
COc1ccc(NC(=O)Cc2ccccc2[N+](=O)[O-])cc1OC	2	2
c1cc2c3c(cccc3c1)NC1(CCCCCC1)N2	nt	53*
O=C(CSc1nc(-c2ccccc2)ns1)Nc1nc2ccccc2s1	2	-6
Cc1ccccc1NC(=O)C1CC(Cl)=CCC1C(=O)O (centres undefined)	64*	-4
CNC(=O)N1CCC2(C1)NCc1ccccc1NC2=NC(C)(C)C (centres undefined)	-4	12
COc1ccc(NC(=O)C2CCN(C(=O)c3ccc(F)cc3)CC2)c(OC)c1	3	3
O=C(Nc1ccccc1Br)N1CC2CCCN2c2ccccc21 (centres undefined)	2	74*
Cc1cc(C)c(C)c(S(=O)(=O)Nc2ccc(C(=O)N3CCN(C)CC3)cc2)c1C	-2	-7
COc1ccccc1[C@@H]1C(c2cccc(Cl)c2)=NN(c2ccccc2)[C@H]1C(=O)N1CCOC1=O	-5	-109
COc1ccc(-c2[nH]ncc2Oc2ccc(Cl)cc2)c(O)c1	-4	66*
COc1ccc(-c2n[nH]c(C)c2Oc2ccccc2)c(O)c1	-3	32
O=C1NC2(CCN(Cc3ccccc3)CC2)N=C1c1cccc(F)c1	-5	16
COc1ccc(C2C=C(c3cccc(NC(C)=O)c3)Nc3ncnn32)c(OC)c1 (centres undefined)	83*	4
COc1cccc(C(=O)Nc2ccc(-n3nncc3-c3ccccc3)cc2)c1OC	-7	57*
Cc1cccc(CNc2ccc3cn[nH]c3c2)c1	-4	60*
COc1cn(CC(=O)NCc2ccccc2Cl)c(CO)cc1=O	4	-8
O=C(Cn1nc(-n2cccn2)ccc1=O)Nc1ccc(-c2ccc(=O)[nH]n2)cc1	5	-10
COc1ccc(NC(=O)N2CCc3cn(CC(C)C)c4cccc(c34)C2)cc1OC	-1	29
CC(Oc1cc2oc(=O)cc(-c3ccccc3)c2cc1Cl)C(=O)O (centres undefined)	-1	100*
COCCCNC(=O)c1cnn2c(C(F)(F)F)cc(-c3ccccc3)nc12	-6	5
COc1ccc(-c2c(C)c3ccc4c(c3oc2=O)CN(C2CCS(=O)(=O)C2)CO4)cc1OC (centres undefined)	-4	-1
CC(C)C(C(=O)Nc1cccc(C(F)(F)F)c1)N1C(=O)c2ccccc2C1=O (centres undefined)	-1	0
Cn1c(NC(=O)c2ccc(F)cc2)nc2ccccc21	-7	34
CCOc1ccccc1C(=O)Nc1cccc(F)c1	2	-35
COc1cc(NC(=O)N2CCOc3ccc(C)cc32)cc(OC)c1OC	-7	8
SMILES	Pf apPOL inh	mHTT CaM bind
COCCn1cc2c3c(cccc31)CN(C(=O)c1ccc(F)cc1)CC2	-1	64*
COc1cccc(C2Nc3ccc(C(C)=O)cc3C3C=CCC32)c1OC (centres undefined)	0	64*
Nc1ccc(Nc2nc(-c3ccccc3)cs2)cc1	6	97*
CS(=O)(=O)N1CCN(c2ccc([N+](=O)[O-])c(NCc3ccco3)c2)CC1	-4	26
COc1ccc(-c2[nH]n(-c3nc4ccccc4s3)c(=O)c2C=NCC2CCCO2)cc1 (centres undefined)	-2	45
O=C1OC(c2ccccc2Cl)=N/C1=C\c1ccc(Cl)cc1	-7	3
COCc1[nH]nc2c1C(c1ccc(OC)c(OC)c1)C(C#N)=C(N)O2 (centres undefined)	-1	0
COc1cc(C=Nc2ccc(Nc3ccccc3)cc2)ccc1O	-4	92*
Cc1ccc2c(c1)C1C=CCC1C(c1ccccc1Br)N2 (centres undefined)	-8	77*
Cc1ccc(C(=O)Nc2c3c(nn2-c2cccc(Cl)c2)CSC3)cc1[N+](=O)[O-]	-5	-1
O=C(NCCc1cccnc1)c1cc2cn(C3CC3)cc2s1	34	16
CCCc1nc2ccccc2c(N)c1CC	0	-5
O=C1NN(c2ccc(F)cc2)C(=O)/C1=C/c1cccn1-c1ccc([N+](=O)[O-])cc1	3	2
COc1cccc(C(=O)Nc2cccc(-c3nc4ccccc4s3)c2)c1	0	-6
CN(C)c1ccc(C=Cc2ccc3ccccc3[n+]2C)cc1	2	nt
O=C1N(c2ccccc2)C(c2ccccc2)N2CCCN12 (centres undefined)	1	0
O=C(NCC1CCCO1)c1cc2n(n1)C(C(F)(F)F)CC(c1ccco1)N2 (centres undefined)	-2	-4
